Assay outcomes from PubChem.
PKM2 act: increases activity of human pyruvate kinase M2 | purified PKM2, Kinase-Glo ATP luminescence, activation; response scale: 0% is enzyme alone, no compound | AID 1631 | P14618 | Potency, µM (highest dose often 57.5 µM), for the others: at the highest dose activation, usual class: activators | actives 0.34% (n = 260,000); also: % is scaled to controls: 0 for no effect and ±100 for the full control effect; nearly all actives have a fitted effect of over 55% in size
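Kinase-Glo luminescence reports ATP generated from ADP (0.1 mM) and PEP (0.5 mM) by purified hPK-M2 after 1 h at room temperature, pH 7.2 imidazole buffer; intermediate enzyme activity allows detecting inhibitors and activators.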
Rango release inh: inhibition of RanGTP-driven Rango-importin beta dissociation. O95149+P62826. Biochemical FRET Rango-importin beta, RanGTP-induced dissociation. Potency, µM (series often up to 46.1 µM), for the others: at the highest dose activity change, negative = inhibition. actives 0.071% (n = 340,000); calls by dose curve; also: % of control where 0% means no effect; nearly all actives have a fitted effect of over 45% in size
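Compounds preincubate 5 min with complex of recombinant Rango and importin beta in PBS with 1 mM DTT. Ran (0.6 uM) loaded with 2 mM GTP plus 0.2 uM RCC1 starts dissociation; FRET is recorded 45 min later.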
Rango complex inh: prevents formation of the Rango-importin beta complex | actives 0.031% (n = 340,000) | Q14974 | Potency, µM (doses to about 92.2 µM), for the others: at the highest dose inhibition of complex formation | AID 540263 | Rango CFP/YFP FRET sensor + importin beta, 45 min; calls by dose curve;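 also: 0% = DMSO wells and 100% = buffer wells lacking importin beta; nearly all actives have a fitted effect of over 15% in size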
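FRET biosensor (snurportin 1 IBB flanked by EYFP and cerulean), 50 nM, with compound 5 min, then 0.125 microM importin beta in PBS, 1 mM DTT, 0.02% Tween-20, 0.1% BSA. CFP/YFP ratio read after 45 min at room temperature; pre-read flags interference.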
ELG1 DNA repair: blocks ELG1-dependent DNA repair in HEK293T cells; HEK293T ELG1-luciferase reporter, luminescence, 16 h; DNA damage induced by 5-fluorouridine; AID 504467; actives 2.3% (n = 330,000); Potency, µM (doses to about 46.1 µM), for the others: at the highest dose activity change, negative = inhibition, usual class: inhibitors; also: % is scaled to controls: 0 for no effect and ±100 for the full control effect; nearly all actives have a fitted effect of over 55% in size
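In this reporter screen, reduction of luminescence relative to DMSO vehicle indicated activity. Compounds and 5-fluorouridine were added together to 2,000 cells per well, incubated for 16 hr at 37 °C, then developed with ONE-Glo.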
Tb PGK inh: blocks T. brucei phosphoglycerate kinase; P07378; PGK/GAPDH coupled, Kinase-Glo luminescence, 60 min; Potency, µM (series often up to 57.5 µM), for the others: top-dose activity change, negative = inhibition, usual class: inhibitors; actives 0.043% (n = 380,000); AID 602233; also: % is scaled to controls: 0 for no effect and ±100 for the full control effect; nearly all actives have a fitted effect of over 60% in size
Target sequence (P07378 whole entry, looked up): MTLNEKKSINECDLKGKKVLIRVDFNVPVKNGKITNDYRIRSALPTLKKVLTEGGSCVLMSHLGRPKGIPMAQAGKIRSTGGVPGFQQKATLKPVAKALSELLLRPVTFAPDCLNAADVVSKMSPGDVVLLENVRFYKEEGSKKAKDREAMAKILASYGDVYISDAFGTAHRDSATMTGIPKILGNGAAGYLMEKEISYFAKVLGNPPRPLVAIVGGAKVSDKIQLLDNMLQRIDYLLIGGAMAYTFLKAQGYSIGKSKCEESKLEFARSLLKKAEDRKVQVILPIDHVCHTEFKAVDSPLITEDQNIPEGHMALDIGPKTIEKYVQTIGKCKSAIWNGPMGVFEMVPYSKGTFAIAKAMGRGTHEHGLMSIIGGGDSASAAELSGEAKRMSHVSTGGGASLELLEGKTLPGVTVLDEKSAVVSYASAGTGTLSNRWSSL
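Recombinant glycosomal PGK reaction used 1,3-bisphosphoglycerate generated in-well by GAPDH (100nM final) in 100mM TEA pH 7.6, 5mM MgCl2, 0.01% Tween-20. After 60 minutes at room temperature, ATP was read by Kinase-Glo Plus luminescence end-point.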
Tb PFK block: inhibitors of T. brucei phosphofructokinase. O15648. T. brucei PFK, ADP-Glo luminescence. Potency, µM (titrated, usually from 57.5 µM), for inactives: at the highest dose activity, negative = inhibition, usual class: inhibitors. actives 0.17% (n = 330,000);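 also: 0% = uninhibited 1x PFK enzyme wells and -100% = no-enzyme wells; nearly all actives have a fitted effect of over 60% in size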
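Luminescent ADP detection (ADP-Glo, two-step: ATP depletion then ADP-to-ATP conversion for luciferase) reported PFK activity after 45 min room-temperature reaction of 1.25 nM enzyme with 0.5 mM F6P and 0.1 mM ATP at pH 8.0.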
The depositor's hits bear a star; i = inactive; ? = inconclusive; / = no result given. An excerpt weighted towards active compounds, which were near 2.4% of everything screened. Unless noted, calls follow the shape of the dose curve; as a rule, active = well fitted curve in the direction sought with a large enough effect; inconclusive = small, poorly fitted or top-dose-only effect, or another doubt; inactive = no such curve, though single readings can be large; an effect the other way counts as inactive or inconclusive. Potency is read from the fitted curve at half-maximal effect.

SMILES	PKM2 act	Rango release inh	Rango complex inh	ELG1 DNA repair	Tb PGK inh	Tb PFK block
Cc1nn(-c2ccccc2)c(C)c1Cc1ccc(O)cc1	/	-11%	2%	?	-9%	0%
CN1CCC(NCCC(c2ccc(F)cc2)c2ccc(Cl)cc2)CC1 (stereo not given)	/	-11%	5%	?	5%	-4%
CC(C)C(C)NC(=O)COc1ccc(Sc2ccc(OCC(=O)NC(C)C(C)C)cc2)cc1 (stereo not given)	-14%	0%	-3%	8.2µM*	-1%	-1%
O=[N+]([O-])c1cc(Cl)ccc1N1CCN(c2ccccc2O)CC1	-1%	0%	2%	-23%	i	0%
Cc1c(Cl)cccc1NC(=O)Cn1c(=O)nc(-c2ccccc2)c2ccccc21	/	/	/	/	0%	/
COC(=O)c1c(C)[nH]c(C(=O)OCc2ccc(F)cc2)c1C	3%	-5%	-5%	?	-9%	-4%
CC1(C)Cc2c(cnn2-c2ccccc2)-c2c1c1ccccc1n2CC(O)CCl (stereo not given)	0%	-28%	?	26µM*	-3%	-2%
Cn1c(=O)n(Cc2ccc(F)cc2)c(=O)c2c1nc1n2CCCN1Cc1ccccc1	?	10%	4%	21µM*	i	1%
CCc1ccc(S(=O)(=O)Nc2c(C)n(C)n(-c3ccccc3)c2=O)cc1	/	8%	0%	0%	1%	0%
O=C(Nc1ccccc1F)c1ccc(O)c2ncccc12	/	/	/	/	/	-7%
COc1cc(OC)cc(-c2cc3nc(C)c(CCC(=O)NC(C)CCc4ccco4)c(C)n3n2)c1 (stereo not given)	1%	0%	0%	13µM*	-3%	-6%
N#CC1=C(N)C2=CCCC[C@H]2[C@H](c2ccc(Br)cc2)C1(C#N)C#N	7.9µM*	?	?	17%	i	7%
O=c1[nH]c2cc3c(cc2cc1C(c1nnnn1Cc1ccccc1)N1CCCCCC1)OCCO3 (stereo not given)	18%	?	?	?	1%	0%
CCN(CC)S(=O)(=O)c1ccc(NC(=O)c2ccccc2N(C)S(C)(=O)=O)cc1	-3%	4%	1%	2%	-9%	-4%
COc1cc(NC(=O)c2ccccc2OCc2ccccc2)cc(OC)c1OC	3%	2%	-6%	16µM*	-1%	1%
CCN1C(=O)S/C(=C/c2ccc(Sc3nc4ccccc4[nH]3)o2)C1=O	24%	0%	?	12µM*	i	?
Cc1ccc(NC(=S)Nc2cccc3cnccc23)c(C)c1	/	-3%	0%	21µM*	-15%	-1%
COc1ccc(-c2ccc(/C=N/N3C(=O)C4C5C=CC(C6CC56)C4C3=O)o2)c([N+](=O)[O-])c1 (stereo not given)	-6%	-5%	3%	18µM*	2%	-1%
OCc1nc2ccccc2n1CCCc1ccccc1	/	/	/	/	-3%	/
COc1ccc(-c2cc(-c3nnc(COC(=O)C4CC4)o3)c3ccccc3n2)cc1OC	-13%	?	?	7.3µM*	-8%	-3%
CCN(CC)S(=O)(=O)c1ccc(C)c(NC(=S)N2CCN(c3ccccn3)CC2)c1	/	5%	0%	16µM*	-5%	-7%
COc1ccc(-c2cc(C(=O)OCC(=O)N3CCOCC3)c3ccccc3n2)cc1	/	-8%	?	21µM*	-6%	-3%
COc1ccc(-n2nc3c(N4CCC(C(=O)NCc5cccc(C)c5)CC4)nnc(C)c3c2C)cc1	/	2%	4%	18µM*	-3%	16%
COc1cccc2c1OCC(C(=O)O)C2 (stereo not given)	-8%	16%	0%	10%	i	-8%
CC1(C)c2[nH]c3ccccc3c2C[C@@H]2C(=O)N(Cc3ccccc3Cl)C(=O)N21	/	12µM*	?	/	0%	/
SMILES	PKM2 act	Rango release inh	Rango complex inh	ELG1 DNA repair	Tb PGK inh	Tb PFK block
Cc1ccc(-c2nc(CSCC(=O)NCCCN3CCOCC3)c(C)o2)cc1	0%	1%	0%	-1%	-10%	-5%
C=CCOc1cccc(CNc2cccc(C(=O)O)c2)c1	0%	-10%	2%	?	3%	-2%
COC(=O)[C@@H]1CC[C@H](C)[C@@H](c2ccc(C)cc2)N1C(=O)c1ccc(/C=N/O[C@@H](C)c2cn([C@H](CO)Cc3ccccc3)nn2)cc1	4%	/	/	15µM*	/	0%
COc1ccc(-n2c(C(C)n3nc(C)c([N+](=O)[O-])c3C)n[nH]c2=S)cc1 (stereo not given)	-3%	-4%	1%	?	-4%	-2%
CCCCCn1c(Sc2ncccn2)nc2c1c(=O)[nH]c(=O)n2C	1%	7%	2%	-8%	-15%	-4%
OC(CN1CCN(Cc2ccc3c(c2)OCO3)CC1)c1c[nH]c2ccccc12 (stereo not given)	-2%	17%	3%	13µM*	-1%	0%
COc1ccc(CCNS(=O)(=O)c2cc3c4c(c2)C(C)C(=O)N4CCC3)cc1OC (stereo not given)	/	16µM*	-4%	-8%	-2%	-2%
O=C(COC(=O)c1cc([N+](=O)[O-])ccc1N1CCOCC1)Nc1ccc(Cl)cn1	7%	-7%	-2%	-8%	-2%	-2%
O=C(/C=C/c1ccccc1Cl)Nc1ccc(-c2nnc3n2CCCCC3)cc1	5%	3%	-1%	18µM*	-8%	0%
Fc1ccc(Nc2nc(NCc3ccco3)c3ccccc3n2)cc1	-2%	0%	2%	23µM*	3%	-2%
CC(C)(C)OC(=O)NCCc1nnc(SCC(=O)Nc2cccc(Cl)c2)o1	1%	10%	4%	0%	1%	0%
COc1ccccc1Cn1cc(C(=O)c2ccc(C)cc2)c(=O)c2cc3c(cc21)OCCO3	/	/	/	/	10%	/
CCN(CC)S(=O)(=O)c1ccc(C(=O)Nc2cc(C)on2)cc1	/	10%	2%	2%	-1%	0%
